Laboratory results as given in PubChem BioAssay AID588726 (The Scripps Research Institute Molecular Screening Center, 2011).
The whole screen tested about 360,000 compounds, of which about 8,200 (2.3%) were called active. For the sample, actives were picked, then their nearest neighbours and some compounds at random. Values without a mark were called inactive. Rule as the data show it: active = inhibition above about 27%; inactive = the rest.

What follows are compounds tested against Fructose-bisphosphate aldolase (Mycobacterium tuberculosis (strain ATCC 25618 / H37Rv)) (UniProt P9WQA3) (assay: M. tuberculosis aldolase activity blockers – biochemical, fluorescence, strain H37Rv, primary screen (AID 588726;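 also: 0% = vehicle and 100% = reference inhibitor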)). Settings: purified M. tuberculosis FBA, fluorescence read-out, at 1 µM, stronger effect = higher value.
Sequence of Fructose-bisphosphate aldolase (Mycobacterium tuberculosis (strain ATCC 25618 / H37Rv)) (P9WQA3 whole entry, looked up): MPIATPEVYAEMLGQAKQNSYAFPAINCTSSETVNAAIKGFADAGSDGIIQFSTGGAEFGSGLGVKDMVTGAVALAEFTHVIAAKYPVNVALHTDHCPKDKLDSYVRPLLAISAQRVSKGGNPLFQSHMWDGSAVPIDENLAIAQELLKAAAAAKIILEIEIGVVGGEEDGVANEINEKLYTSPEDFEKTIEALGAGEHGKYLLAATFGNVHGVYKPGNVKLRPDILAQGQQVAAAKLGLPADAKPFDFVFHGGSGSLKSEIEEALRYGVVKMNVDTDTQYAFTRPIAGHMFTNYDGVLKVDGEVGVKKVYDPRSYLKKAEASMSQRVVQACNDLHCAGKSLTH
`O=C(O)CCCn1c(=O)c2cccn2c2ccc(F)cc21` showed an inhibition of 6.9%. `CCc1nc2c(OCC(=O)C(C)(C)C)cccn2c1N(C)C(=O)c1ccccc1F` was tested, and the inhibition was -0.18%. Work on `O=C(COc1ccc(Cl)cc1)NCc1nnc(SCC(=O)NCC2CCCO2)o1` (centres undefined) yielded an inhibition of 5.04%. With `O=C(CN1CCN(S(=O)(=O)c2ccc(Cl)s2)CC1)N1CCCCC1` the inhibition was 5.01%. `Cc1ccc(S(=O)(=O)N2C[C@@H](C)[C@]3(C2)[C@H](O)[C@H](OC(=O)NCc2ccccc2)C[C@H]2C(=O)N(c4ccccc4)C(=O)[C@H]23)cc1` was tested, and the inhibition was 67.2% (active). Compound `Cc1c(CCC(=O)O)c(=O)oc2c(C)c(OCc3ccccc3Cl)ccc12` has an inhibition of 5.47%. In the case of `CCC1C(=O)c2ccccc2N(C)C1=O` (centres undefined), the inhibition is reported as 34.5% (active). For `Cc1ccc(NC(=O)c2cccnc2C(=O)Nc2ccc(C)cc2)cc1`, the inhibition was 4.35%. `Cc1cc(C)c(-c2c(O)c3ccccc3n(C)c2=O)c(C)c1` was tested, and the inhibition was 62.7% (active). In the case of `COCc1cc(=O)[nH]c2cc(NC(=O)C(F)(F)F)c(C)cc12`, the inhibition is reported as 31.5% (active). In the case of `CCC(=O)c1ccc(OCC(=O)OCC(=O)N2CCc3ccccc3C2)cc1`, the inhibition is reported as 6.24%. Compound `Fc1ccc(COc2ccc(-c3nnco3)cc2)cc1` has an inhibition of -0.19%. In the case of `O=c1c(-c2ccccc2)coc2cc(O)ccc12`, the inhibition is reported as 32.2% (active). `C=CCn1c(=O)n(C)c2c(=O)n(C)c(=O)n(C)c21` gave an inhibition of 1.89%. `CCc1ccccc1NC(=O)CCOc1ccccc1` showed an inhibition of 0.8%. `CC1CCCCC1NC(=O)c1cn(C)c2ccc(S(=O)(=O)N3CCOCC3)cc2c1=O` (centres undefined) was tested, and the inhibition was -7.99%. `COc1cc(/C=C/C(=O)O)cc(S(=O)(=O)Nc2ccccc2C(=O)NCCc2ccccc2)c1OC` gave an inhibition of 0.65%. Compound `CCOC(=O)c1ccn(-c2nc(-c3ccco3)cc(C(F)(F)F)n2)n1` has an inhibition of 10.6%. `Cc1ccccc1Cn1nc(C)c(NC(=O)C(F)(F)F)c1C` gave an inhibition of -0.53%. For `CCNC(=S)Nc1ccc2c(c1)c(=O)n(C)n2Cc1ccc(Cl)cc1`, the inhibition was 59.7% (active). With `COc1ccc(-c2cc(C(=O)n3cnc4ccccc43)c3ccccc3n2)cc1` the inhibition was 113% (active). With `CC(C)=CCc1c(O)c(CC=C(C)C)c2occ(-c3ccc(O)cc3)c(=O)c2c1O` the inhibition was -0.11%. Compound `Cc1nc(SCC(=O)N2CCc3ccccc3C2)c2c(C)c(C)sc2n1` has an inhibition of 0.74%. `Cc1cccn2c(=O)c3cc(C(=O)NCC4CCCO4)c(=N)n(Cc4ccc(F)cc4)c3nc12` (centres undefined) was tested, and the inhibition was 186% (active). `C/C(=N/OC(=O)c1ccc(Br)cc1)c1ccc(C)cc1` showed an inhibition of 1.15%. `COc1ccc(NC(=O)N2CCCC(C(=O)Nc3ccccc3OC)C2)cc1` (centres undefined) gave an inhibition of 1.71%. In the case of `Cc1ccc(Cn2cc(C(=O)NN)c(=O)c3ccc(F)cc32)cc1`, the inhibition is reported as -0.43%. `CCOC(=O)CCCCCC(=O)Nc1ccc2c(c1)CC(=O)N([C@@H](C)CO)C[C@H](C)[C@@H](CN(C)Cc1ccccc1)O2` gave an inhibition of 1.41%. For `COC(=O)C1=CN(C)C=C(C(=O)OC)C1c1ccc(Cl)cc1Cl`, the inhibition was 12.4%. Work on `CN(c1ccc2nc3ccccc3c(=O)n2n1)C1CCCCC1` yielded an inhibition of 1.09%. `CC/C(=C\c1ccc(Cl)cc1)c1ccncc1` was tested, and the inhibition was -2.63%. For `O=C(c1ccccc1Cl)N(Cc1ccccc1F)N1C(=O)CCCC1=O`, the inhibition was -2.23%. `Cc1csc2nc(O)c(C(=O)NCCN3CCOCC3)c(=O)n12` showed an inhibition of 0.68%. In the case of `COc1ccc(CCNC(=O)C(=O)Nc2ccc3nc4n(c(=O)c3c2)CCCCC4)cc1OC`, the inhibition is reported as -5.38%. `CCCCC(NS(=O)(=O)c1ccc(C)cc1)C(=O)Oc1ccc2c3c(c(=O)oc2c1)CCC3` (centres undefined) was tested, and the inhibition was 61.7% (active). For `COc1ccc(CCNC(=O)c2cc3sccc3n2C)cc1OC`, the inhibition was 6.99%. `Cc1ccc(-n2nc(-c3ccco3)cc2C(=O)NCc2cccnc2)cc1` gave an inhibition of -1.53%. For `Cc1cc(C(=O)OCC(=O)Nc2nnc(C(C)C)s2)c2ccccc2n1`, the inhibition was 1.64%. With `COC(=O)NNC(=O)C1CCC(C)CC1` (centres undefined) the inhibition was 1.9%. `COc1ccc(CNC(=O)CN(C(=O)c2csnn2)c2cnc3ccccc3c2)cc1` was tested, and the inhibition was 3.6%. `COc1ccc(-n2cc(CNC3CCOCC3)c(-c3cccc(F)c3)n2)cc1` was tested, and the inhibition was 50.5% (active). `CCC(=O)Nc1ccc2nc(C)n(Cc3ccccc3Cl)c(=O)c2c1` showed an inhibition of -0.06%. `CCOc1ccccc1C(=O)NC1CC2CCCC(C1)N2Cc1ccccc1` (centres undefined) gave an inhibition of -3.49%. For `CC(C)Cn1c(N)c(C(=O)NCc2cccs2)c2nc3ccccc3nc21`, the inhibition was 48.5% (active). `Cc1cc(C)c2nc(-c3ccco3)cc(C(=O)O)c2c1` was tested, and the inhibition was 105% (active). Compound `Cc1ccc(NC(=O)C2(N3CCC3=O)CCCCC2)cc1` has an inhibition of -1.03%. With `COc1ccc(OCC(=O)N2CCN(C(=O)c3cccs3)CC2)cc1` the inhibition was 1.53%. For `O=C(Cn1nnc(-c2ccc3c(c2)OCO3)n1)NCc1ccco1`, the inhibition was 1.83%. With `Cc1cc(C)cc(NC(=O)CSc2ccccc2)c1` the inhibition was 70.8% (active). `Cc1nc2scc(-c3cccs3)c2c(=O)n1N` was tested, and the inhibition was -0.89%. Compound `CN(C)c1ccc(/C=N/NC(=O)c2ccc(Cn3cc(Br)cn3)o2)cc1` has an inhibition of 0.83%. For `Cc1nc2ccc(NC(=S)N3CCC(C)CC3)cc2nc1C`, the inhibition was 5.9%. `C/C(=C\c1ccco1)CN1CCC(N2CCC(C(=O)N3CCOCC3)CC2)CC1` was tested, and the inhibition was -2.26%. `COC(=O)c1cc(CNC(=O)CC(C)c2ccccc2)ccc1OC` (centres undefined) was tested, and the inhibition was -0.38%. `CC(C)c1ccc(C(=O)OC2CCOC2=O)cc1` (centres undefined) showed an inhibition of -2.02%. Compound `O=C(c1ccccc1)c1cc(-c2ccccn2)c(N2CCOCC2)s1` has an inhibition of -4.69%. Compound `O=C(Cc1cccs1)NCc1cccc(C(F)(F)F)c1` has an inhibition of 2.86%. `CSCCC(NS(=O)(=O)c1ccc(C)cc1)C(=O)N1CCCC1` (centres undefined) was tested, and the inhibition was -1.91%. `CCOC(=O)C1CCN(C(=O)Cc2c(C(=O)O)[nH]c3ccccc23)CC1` showed an inhibition of 3.52%. `O=c1[nH]c(=O)n(Cc2ccco2)c2c1C(C(F)(F)F)(C(F)(F)F)N=C(c1ccco1)N2` showed an inhibition of 1.76%. For `CC(C)NC(=O)C(=O)NCCN1CCN(S(=O)(=O)c2ccc(Cl)cc2)CC1`, the inhibition was 2.59%. In the case of `CCOC(=O)COc1nc(C)cc(C(F)(F)F)c1C#N`, the inhibition is reported as 75.7% (active). `O=C(NCc1ccc(F)cc1)c1cc(C2CCCCN2C(=O)C2CCCCC2)on1` (centres undefined) gave an inhibition of -0.56%. For `COc1ccc2c(c1)cc1n2CCN=C1NN`, the inhibition was 41.9% (active). With `CSc1ccc(CN2CCC2(C)C(=O)Nc2ccc(C)c(O)c2)cc1` (centres undefined) the inhibition was -1.62%. Work on `O=C(NCCN1CCOCC1)c1c(F)c(F)c(F)c(F)c1F` yielded an inhibition of -2.22%. For `O=C(NN1C(=O)C2C3C=CC(C3)C2C1=O)c1ccco1` (centres undefined), the inhibition was 8.04%. For `CCCN(CCC)CCCNC(=O)CNC(=O)c1nn(-c2ccc(OC)cc2)c(=O)c2ccccc12`, the inhibition was 1.04%. With `CC1(C)CN(c2ccc(-c3ccnc4ncnn34)cc2)C1=O` the inhibition was 809% [above what the read-out allows, likely interference] (active). In the case of `Cc1ccc(/C([O-])=C(/C(=S)NCc2ccco2)[n+]2ccccc2)cc1[N+](=O)[O-]`, the inhibition is reported as 1.54%. For `O=C(O)c1ccccc1-c1cccc2nncn12`, the inhibition was 4.68%. For `COCCCNC(=S)N(CCN(C)C)Cc1cc2cc3c(cc2[nH]c1=O)OCCO3`, the inhibition was 28.8% (active). `Cn1c(=O)c(C(=O)Nc2ncccn2)c(O)c2ccccc21` was tested, and the inhibition was 7.7%. `O=P(O)(CP(=O)(c1ccccc1)c1ccccc1)c1ccccc1O` showed an inhibition of -1.86%. `COc1ccc(-c2csc3nc(-c4ccccc4F)oc(=O)c23)cc1OC` showed an inhibition of 2.27%. Compound `Clc1ccc(-c2nc3ccccn3c2CN2CCSCC2)cc1` has an inhibition of 0.24%. With `OC(COCCC12CC3CC(CC(C3)C1)C2)CN1CCCCC1` (centres undefined) the inhibition was -2.2%. Work on `Cc1ccc2[nH]c(=O)c(-c3nc4c(C)cccn4c3NCc3ccco3)cc2c1` yielded an inhibition of 4.83%. In the case of `Cc1cc(=O)oc2c3c(cc(OCC(=O)NCC(O)c4ccccc4)c12)OC(C)(C)CC3` (centres undefined), the inhibition is reported as 49.2% (active). For `COc1ccc(NC(=O)CN(C)C(=O)c2cc(-c3ccc(C)o3)nc3ccccc23)cc1`, the inhibition was 71.2% (active). `CCOC(=O)Cc1csc(SCc2cc(=O)oc3cc(O)ccc23)n1` showed an inhibition of 2.87%. Work on `CC(C)NC(=O)Nc1cccc2c1O[C@H](CN(C)S(=O)(=O)c1cccs1)[C@@H](C)CN([C@H](C)CO)C2=O` yielded an inhibition of 4.46%. `Cc1ccc2c(Cl)c(C(=O)NCCCn3ccnc3)sc2c1` was tested, and the inhibition was -2.28%. Work on `O=C(COc1ccc2ccc(=O)oc2c1)NCC(O)c1ccccc1` (centres undefined) yielded an inhibition of 15.9%. For `CC(OC(=O)c1ccccc1NCCO)C(=O)Nc1ccnn1C(C)C` (centres undefined), the inhibition was 92% (active). `Cc1ccc(S(=O)(=O)N(CCCN(C)C)Cc2ccc3c(c2)OCO3)cc1` gave an inhibition of 1.83%. `COc1ccc(-c2cn3ccc(C)cc3n2)cc1` was tested, and the inhibition was 70.2% (active). `Cc1nc2nc(COc3ccccc3)[nH]n2c(=O)c1C` gave an inhibition of 0.07%. `CC(C(=O)NCCc1ccc(S(N)(=O)=O)cc1)N1C(=O)CC(C)(C)Sc2ccccc21` (centres undefined) showed an inhibition of 4.96%. In the case of `O=C1N=C(N2CCOCC2)CS1`, the inhibition is reported as -1.54%. For `O=C1CC2(CCN(C(=O)COc3ccc(F)cc3)CC2)Oc2ccccc21`, the inhibition was 6.06%. `COc1cccc(-c2coc3cc4oc(=O)c(CC(=O)O)c(C)c4cc23)c1` was tested, and the inhibition was 6.49%. `O=C(Nc1ccc(N2CCN(C(=O)c3ccccc3)CC2)c(Cl)c1)c1cccnc1` was tested, and the inhibition was -4.3%. `CCOC(=O)N1CCC(c2cc(=O)n(-c3ccccc3)[nH]2)CC1` showed an inhibition of 2.04%.
